Laboratory results from PubChem BioAssay.
The source made the active and inactive calls.

Assays:
[1] = compounds binding Alexa647 anti-His antibody – biochemical, small-molecule microarray, 635 nm fluorescence, artefact control for SMM control protein annotation, primary screen (AID 1128); settings: higher = more signal;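 further: score merges feature fluorescence with signal-to-noise for each printed compound spot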
[2] = tested on: Human papillomavirus type 1a E7 protein (residues 1-88); test: HPV1a E7 small-molecule binders, primary screen, biochemical, small-molecule microarray, residues 1-88, 635 nm (AID 1129); settings: small-molecule microarray binding, fluorescence 635 nm; higher = more signal
[3] = target: Focal adhesion kinase 1 (Homo sapiens) (UniProt Q05397); test: PTK2 protein binding on printed compound slides – biochemical, small-molecule microarray, 635/667 nm fluorescence, BSA, DTT, primary screen (AID 1130); settings: 635 nm fluorescence, higher = more signal;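 further: composite of spot emission at 667 nm and signal to noise over triplicate slides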
[4] = tested on: Fibrinogen (Alexa647-labelled); test: Alexa647-fibrinogen binding to printed small molecules – biochemical, small-molecule microarray, 635/667 nm fluorescence, artefact control for SMM control-protein annotation, profiling panel (AID 1131); settings: fibrinogen-A647 binding fluorescence, higher = more signal;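 further: z-score merges 667 nm fluorescence with per-spot signal-to-noise over triplicate slides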
[5] = target: Follistatin (Homo sapiens) (UniProt P19883); test: FST protein binding to printed compounds – biochemical, small-molecule microarray, 635/667 nm fluorescence, primary screen (AID 1132); settings: 635 nm fluorescence, higher = more signal
[6] = target: Fibroblast growth factor 2 (Homo sapiens) (UniProt P09038); test: basic fibroblast growth factor binding to printed compounds – biochemical, small-molecule microarray, 635/667 nm fluorescence, primary screen (AID 1133); settings: FGF2, fluorescence 635/667, higher = more signal
[7] = JC-1 mitochondrial potential readout, lung cancer cells – cell-based, A549, JC-1 fluorescence, basal, 24 h, 100 nL, profiling panel (AID 1138); settings: higher = more signal;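 further: A549 lung adenocarcinoma cells under basal conditions with no added stimulus; test concentration not given here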
Lefty1 = Lefty1 protein binding to printed compounds – biochemical, small-molecule microarray, 635/667 nm fluorescence, primary screen (AID 1139); settings: fluorescence 635/667, higher = more signal
[8] = tested on: wheat germ agglutinin (Triticum aestivum), Alexa647-labelled; test: Alexa647-WGA lectin binding to printed small molecules – biochemical, small-molecule microarray, 635/667 nm fluorescence, artefact control for SMM control-protein annotation, profiling panel (AID 1140); settings: WGA-A647 binding, 635 nm fluorescence, higher = more signal;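 further: score merges 667 nm feature emission with signal to noise over triplicate slides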
[9] = target: Luciferin 4-monooxygenase (Photinus pyralis) (UniProt P08659); test: inhibition of purified Photinus pyralis luciferase – biochemical, luminescence, purified enzyme, 2006 set, primary screen (AID 1141); settings: purified firefly luciferase, SteadyGlo luminescence, 30 min; higher = more signal, called active from +8 up or from −8 down;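 further: cell-free assay with purified firefly luciferase at 100 ng per well in PBS; test concentration not given here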
Luciferin 4-monooxygenase (Photinus pyralis), sequence (P08659 whole entry, looked up): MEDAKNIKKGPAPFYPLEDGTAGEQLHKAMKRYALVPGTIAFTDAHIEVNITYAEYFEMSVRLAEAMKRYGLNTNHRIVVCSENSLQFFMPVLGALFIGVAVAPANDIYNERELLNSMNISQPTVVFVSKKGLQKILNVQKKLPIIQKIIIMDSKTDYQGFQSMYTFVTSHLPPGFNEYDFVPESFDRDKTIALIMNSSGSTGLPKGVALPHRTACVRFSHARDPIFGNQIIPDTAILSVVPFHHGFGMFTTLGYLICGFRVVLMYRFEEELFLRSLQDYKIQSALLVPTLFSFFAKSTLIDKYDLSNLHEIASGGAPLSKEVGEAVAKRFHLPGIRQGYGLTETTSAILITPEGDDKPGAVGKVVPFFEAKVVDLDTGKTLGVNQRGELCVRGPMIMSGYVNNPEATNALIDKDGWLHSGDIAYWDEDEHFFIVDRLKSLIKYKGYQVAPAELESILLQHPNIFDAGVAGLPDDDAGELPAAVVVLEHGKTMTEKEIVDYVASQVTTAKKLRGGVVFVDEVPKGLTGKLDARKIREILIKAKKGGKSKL

Follistatin (Homo sapiens), sequence (P19883 whole entry, looked up): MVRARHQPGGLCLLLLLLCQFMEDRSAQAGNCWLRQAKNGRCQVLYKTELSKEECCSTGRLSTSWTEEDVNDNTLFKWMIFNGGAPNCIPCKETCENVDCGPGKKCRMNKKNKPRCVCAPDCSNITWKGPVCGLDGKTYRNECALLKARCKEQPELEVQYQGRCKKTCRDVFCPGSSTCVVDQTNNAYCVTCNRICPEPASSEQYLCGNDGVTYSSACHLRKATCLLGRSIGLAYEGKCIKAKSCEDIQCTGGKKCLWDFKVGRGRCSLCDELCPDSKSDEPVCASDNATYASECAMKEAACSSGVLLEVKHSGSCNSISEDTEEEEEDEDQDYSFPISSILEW
Fibroblast growth factor 2 (Homo sapiens), sequence (P09038 whole entry, looked up): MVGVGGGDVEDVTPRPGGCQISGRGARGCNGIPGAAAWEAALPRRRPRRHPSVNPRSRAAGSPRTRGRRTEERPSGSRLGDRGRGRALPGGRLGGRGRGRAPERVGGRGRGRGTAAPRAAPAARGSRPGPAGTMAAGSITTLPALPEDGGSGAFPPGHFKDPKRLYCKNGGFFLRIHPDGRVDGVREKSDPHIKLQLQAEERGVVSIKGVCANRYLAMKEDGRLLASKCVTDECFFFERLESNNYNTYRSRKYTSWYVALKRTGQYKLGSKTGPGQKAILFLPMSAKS
Focal adhesion kinase 1 (Homo sapiens), sequence (Q05397 whole entry, looked up): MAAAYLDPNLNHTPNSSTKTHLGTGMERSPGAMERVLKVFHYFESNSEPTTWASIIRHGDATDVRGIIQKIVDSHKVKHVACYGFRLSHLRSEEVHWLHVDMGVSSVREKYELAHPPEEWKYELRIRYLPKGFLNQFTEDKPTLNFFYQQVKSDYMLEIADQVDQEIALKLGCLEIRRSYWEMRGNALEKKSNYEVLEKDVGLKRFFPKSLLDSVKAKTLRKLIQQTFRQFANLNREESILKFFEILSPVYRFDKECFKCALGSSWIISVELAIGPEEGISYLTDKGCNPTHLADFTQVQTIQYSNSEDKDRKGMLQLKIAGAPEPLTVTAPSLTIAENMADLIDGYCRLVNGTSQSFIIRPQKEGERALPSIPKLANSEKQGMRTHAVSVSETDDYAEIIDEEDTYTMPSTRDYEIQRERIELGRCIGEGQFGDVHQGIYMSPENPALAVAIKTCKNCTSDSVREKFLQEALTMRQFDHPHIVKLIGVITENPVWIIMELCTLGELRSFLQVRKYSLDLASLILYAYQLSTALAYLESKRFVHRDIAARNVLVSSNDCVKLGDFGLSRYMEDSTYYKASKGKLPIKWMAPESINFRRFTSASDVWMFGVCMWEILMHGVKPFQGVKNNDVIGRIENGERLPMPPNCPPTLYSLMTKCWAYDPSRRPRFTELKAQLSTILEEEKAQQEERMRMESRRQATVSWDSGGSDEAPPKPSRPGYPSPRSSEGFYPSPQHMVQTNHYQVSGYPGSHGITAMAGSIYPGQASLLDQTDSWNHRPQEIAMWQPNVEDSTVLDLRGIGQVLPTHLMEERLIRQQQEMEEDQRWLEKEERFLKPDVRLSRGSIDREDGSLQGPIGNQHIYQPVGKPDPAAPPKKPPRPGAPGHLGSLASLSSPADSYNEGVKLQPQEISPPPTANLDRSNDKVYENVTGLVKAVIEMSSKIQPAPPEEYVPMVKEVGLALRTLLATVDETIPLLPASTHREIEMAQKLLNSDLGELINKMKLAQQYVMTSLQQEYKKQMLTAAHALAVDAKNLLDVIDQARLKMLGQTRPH

Row | Compound | composite z-score [1] | composite z-score [2] | composite z-score [3] | composite z-score [4] | composite z-score [5] | composite z-score [6] | z-score [7] | composite z-score (Lefty1) | composite z-score [8] | z-score [9]
1 | COC(=O)[C@H](Cc1ccccc1)N1CC(C)(OC)O[C@@H](Cc2ccccc2)[C@H]1/C=C/C1CC1 (stereo not given in full) | 0.575 | 0.145 | 0.0639 | 0.47 | 0.0103 | 0.0959 | 0.385 | -0.14 | 0.808 | -0.138 (inactive)
2 | COC(=O)C1(CC(C)C)C=C2C(=C(C)C(=O)C2C)CN1 (stereo not given) | 2.95 | 0.098 | 0.183 | -0.423 | 0.901 | -0.583 | 1.05 | -0.368 | 0.67 | 1.98 (inactive)
3 | CCOC(=O)C1=CCC(c2ccncc2)N(S(=O)(=O)c2ccc(C)cc2)C1 (stereo not given) | 0.871 | 1.25 | 1.5 | 1.01 | 0.844 | 0.454 | -0.497 | 0.353 | 0.829 | -0.786 (inactive)
4 | CCCCC(=C=CC[C@@H](O)c1ccccc1OCCO)C[C@@H](O)c1ccccn1 | -0.242 | 0.451 | 0.36 | 0.296 | 0.638 | 0.356 | 0.969 | 0.699 | -0.306 | -0.96 (inactive)
5 | COC(=O)[C@@]1(Cc2ccccc2)[C@H]2c3cc(C(=O)N(C)C)n(Cc4nc5ccccc5[nH]4)c3C[C@H]2CN1C(=O)c1ccccc1 | 1.85 | 1.24 | 0.872 | 1.03 | 0.804 | -0.378 | 0.157 | -0.414 | 0.779 | -1.77 (inactive)
6 | Cc1ccc(S[C@]2(C(=O)NC(C)C)CC(=O)N(Cc3ccccc3)[C@@H]2c2ccc(CO)cc2)cc1 | 0.0893 | -0.161 | 0.274 | -1.36 | -1.15 | -1.36 | 0.649 | -1.06 | 0.704 | 0.262 (inactive)
7 | O=C1C[C@@](C(=O)NCC(F)(F)F)(c2ccc([N+](=O)[O-])cc2)[C@@H](c2ccc(CO)cc2I)N1CC12CC3CC(CC(C3)C1)C2 | 1.31 | 0.722 | -0.0231 | 0.93 | 0.994 | 1.34 | 1.73 | 1.22 | 0.249 | -0.251 (inactive)
8 | CS(=O)(=O)CCOC(=O)C1=CC(CCCO)=CC(C2CC2)N(Cc2sc3ccccc3c2Cl)C=C1C(=O)OCCS(C)(=O)=O (stereo not given) | 2.14 | 1.04 | 0.435 | 0.753 | 1.3 | 0.897 | 0.995 | 1.23 | 1.03 | -1.14 (inactive)
9 | CO[C@H]1O[C@H](CO)[C@@H](OC(=O)Nc2cccc(F)c2)[C@H](OC(=O)Nc2ccc3c(c2)OCO3)[C@@H]1OC(=O)Nc1ccc2c(c1)OCO2 | 2.61 | 1.29 | 0.243 | 0.973 | 1.25 | 0.217 | -0.307 | 0.278 | 0.654 | -4.46 (inactive)
10 | CN(C)CCCC[C@@H]1NC(=O)[C@H]2C[C@@H](C(=O)NCCCCCCNC(=O)CS)[C@@H](c3cccc(OCCO)c3)N2C1=O | 1.17 | 0.593 | 0.292 | 0.511 | 0.52 | 1 | 0.115 | -0.673 | -0.115 | 0.117 (inactive)
11 | O=C(NCC(F)(F)F)[C@@H]1c2ccccc2C(=O)N(Cc2cc(C(F)(F)F)cc(C(F)(F)F)c2)[C@H]1c1ccc(CO)cc1 | 3.22 | 0.0165 | 0.246 | -0.0773 | 0.647 | 0.295 | 1.89 | -0.26 | -0.352 | 0.839 (inactive)
12 | CCCCC=C[C@@H](NC(=O)C(C)(C)C)c1ccccc1 | 1.14 | 1.09 | 0.35 | 0.935 | 0.495 | -0.0812 | -2.82 | 0.302 | 0.814 | 1.76 (inactive)
13 | O=C1O[C@H](c2ccccc2)[C@H](c2ccccc2)N2[C@H]1[C@@H](C(=O)N1CCN(c3ncccn3)CC1)[C@]1(C(=O)Nc3ccc(C#CC4(O)CCCCCC4)cc31)[C@H]2c1ccc(O)cc1 | 1.75 | 1.2 | 0.62 | 0.902 | 0.951 | 0.89 | 1.36 | 0.58 | 1.06 | -1.63 (inactive)
14 | [N-]=[N+]=Nc1ccccc1C[C@@]1(C(=O)NCc2ccccc2)N=C(c2ccc(OCCCO)cc2)O[C@@H]1c1ccccc1 | 1.58 | 1.22 | -0.255 | 0.695 | 1.47 | 0.992 | 0.945 | -0.0651 | 0.626 | -1.39 (inactive)
15 | COC(=O)C(CC#Cc1ccc2c(c1)[C@]1(C(=O)N2)[C@H](C(=O)NC[C@H](O)c2ccccc2)[C@H]2C(=O)O[C@H](c3ccccc3)[C@H](c3ccccc3)N2[C@@H]1c1ccc(O)cc1)C(=O)OC | -0.716 | -0.0341 | 0.105 | -0.906 | 0.276 | 0.0859 | -1.62 | 0.192 | 0.0123 | -0.168 (inactive)
16 | C=CC[C@]1(C(=O)NCC(O)CO)N=C(c2ccc(OCCCO)cc2)O[C@H]1c1ccccc1CN=[N+]=[N-] (stereo not given in full) | 2.81 | 1.22 | -0.209 | -0.204 | 0.875 | 0.785 | 0.895 | -0.0497 | 0.502 | -0.154 (inactive)
17 | C=CCC(OC(C)=O)[C@@H]1[C@@H](N(Cc2ccc(-c3ccccc3)cc2)C(=O)Cc2ccc(OC)cc2)c2cc(OCCCO)ccc2N1C(=O)Cc1ccc(OC)cc1 (stereo not given in full) | 0.271 | 0.0716 | 1.78 | 0.513 | 0.7 | 0.0471 | 0.462 | 0.161 | 0.365 | 0.355 (inactive)
18 | COc1c(C)cc(-c2cc3c(c(CCc4ccccc4)n2)[Si](C(C)C)(C(C)C)O[C@H]3c2ccccc2)cc1C | -0.439 | -0.425 | -0.191 | -0.543 | 0.029 | -0.278 | 0.386 | 0.268 | 0.183 | -0.183 (inactive)
19 | CN1C2C=C(c3ccc(CO)cc3)C(C3C(=O)N(C(N)=O)C(=O)C32)C1C1CC1 (stereo not given) | 0.573 | -0.241 | -0.215 | 0.586 | -0.189 | -0.379 | -0.572 | -0.72 | 0.239 | -0.0168 (inactive)
20 | C=C1C(=O)C=C2CN(C(=O)c3ccccc3)[C@@](Cc3ccc(F)cc3)(C(=O)OC)[C@@H]12 | 1 | 1.18 | 0.69 | 1.03 | 1.25 | -0.234 | -3.17 | -0.384 | 0.872 | -25.6 (active)
21 | CN1C(=O)C2C=CC(C(O)COCc3ccccc3)N(Nc3ccc([N+](=O)[O-])cc3[N+](=O)[O-])C2C1=O (stereo not given) | -1.08 | 1.08 | 0.903 | -0.428 | -0.232 | 0.41 | 1.89 | -0.798 | 0.333 | -1.05 (inactive)
22 | C=CCNC(=O)[C@@H]1[C@H]2C(=O)O[C@H](c3ccccc3)[C@H](c3ccccc3)N2[C@H](c2ccc(OCCO)cc2)[C@@]12C(=O)N(C(=O)OCCOC)c1ccccc12 | 1.25 | 1.19 | 0.986 | 0.61 | 1.29 | 1.26 | 1.11 | 0.581 | 0.539 | 0.36 (inactive)
23 | C[C@]1(C(=O)O)c2ccccc2C(=O)N(Cc2cc(C(F)(F)F)cc(C(F)(F)F)c2)[C@H]1c1ccc(CO)cc1 | -0.41 | -0.129 | 0.0797 | 0.844 | 0.82 | -0.354 | -0.401 | 1.02 | 0.861 | 1.01 (inactive)
24 | COc1ccc([Si](C)(C)[C@H]2[C@H](CC(=O)N(CCO)Cc3ccccc3)O[C@@]3(C(=O)N(c4ccccc4)c4ccccc43)[C@@H]2C)cc1 | 1.2 | 1.11 | 0.207 | 0.743 | 1.1 | 0.679 | -0.23 | 0.83 | 0.135 | -0.429 (inactive)
25 | COc1ccc(C(=O)Nc2cccc(CN3C(=O)[C@]4(O[C@H](CC(=O)N(CCO)Cc5ccccc5)[C@@H]([Si](C)(C)c5ccc(OC)cc5)[C@@H]4C)c4ccccc43)c2)cc1 | 0.699 | 1.07 | 0.116 | 0.334 | 0.959 | 1.15 | -0.0253 | 0.565 | 0.596 | -0.881 (inactive)
26 | COC(=O)C[C@H]1O[C@]2(C(=O)N(C)c3ccccc32)[C@@H](C)[C@@H]1[Si](C)(C)c1ccccc1 | 0.83 | 0.941 | 0.764 | 0.794 | 1.05 | 0.856 | 0.186 | 0.966 | 0.219 | 1.24 (inactive)
27 | O=C1O[C@H](c2ccccc2)[C@H](c2ccccc2)N2[C@H]1[C@@H](C(=O)O)[C@]1(C(=O)Nc3ccc(C#CC4(O)CCCCCC4)cc31)[C@H]2c1ccccc1OCCO | 1.16 | 1.23 | 0.854 | 0.924 | 0.729 | 0.435 | 0.833 | 0.664 | 1.25 | -3.82 (inactive)
28 | CC(=O)NCCCC[C@@H]1NC(=O)[C@H]2C[C@@H](C(=O)NCCCCCN)[C@@H](c3ccc(O)cc3)N2C1=O | 2.49 | 1.21 | 0.948 | 0.653 | 1.12 | 1.13 | -0.109 | 0.944 | 0.773 | 0.148 (inactive)
29 | C=C(C(=O)CC[C@@H](OC(=O)c1ccccc1-c1ccccc1C(=O)O)c1ccc(CO)o1)C(C)C | 0.546 | 0.434 | -0.304 | 0.876 | 1.39 | 1.76 | 0.475 | 1.51 | 0.707 | -3.22 (inactive)
30 | COC(=O)C(CC#Cc1ccc2c(c1)[C@]1(C(=O)N2)[C@H](C(=O)N2CCN(c3ncccn3)CC2)[C@H]2C(=O)O[C@H](c3ccccc3)[C@H](c3ccccc3)N2[C@@H]1c1ccc(O)cc1)C(=O)OC | 1.19 | 1.25 | 0.904 | 0.951 | 1.43 | 1.57 | -0.877 | 1.03 | 1.36 | -0.178 (inactive)
